This note sets out measurements from PubChem BioAssay (Tox21).

Inconclusive results are not listed. Some compounds were tested as several samples or in several runs, with calls that do not always agree. Active and inactive are the calls of the source. Unless noted, calls come from the whole dose curve.

For experiment [1], the target named is Thyrotropin receptor (Homo sapiens) (UniProt P16473). The experiment in a line: qHTS assay to identify small molecule agonists of the thyroid stimulating hormone receptor (TSHR) signaling pathway (AID 1224843). Note: nearly all actives have a fitted effect of over 45% in size. Note: potency is the fitted concentration of half-maximal effect. The settings on record: TSHR-HEK293 cells, cAMP HTRF, agonist mode, 30 min; series mostly up to 92.4 µM. The method in brief:
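HEK293 cells stably bearing the thyrotropin receptor were plated at 800 cells/well and challenged with compound (30 min, RT). Accumulated cAMP was quantified via cAMP-d2 competing for cryptate-tagged antibody.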
Background: In qHTS, concentration-response curves come from the screen itself.

A short description of experiment [2]: qHTS assay to identify small molecule agonists of the hypoxia (HIF-1) signaling pathway - cell viability counter screen (AID 1224844). Note: nearly all actives have a fitted effect of over 50% in size. The settings on record: HRE-bla ME-180 viability, CellTiter-Glo luminescence, 17 h; series mostly up to 76.8 µM. The method in brief: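 Cells (HRE-bla ME-180, 2,000 per well) sat 5 hrs at 37C, got compound for 17 hrs, were read for CCF4-AM FRET, and were finally lysed with CellTiter-Glo for a 30 min room-temperature luminescence read.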

Experiment [3] can be described thus: qHTS assay to identify small molecule agonists of H2AX (AID 1224845; active = well fitted activation curve with a large enough effect in the signal ratio in the repeat runs, not every such curve was filed as active; the % refers to the signal ratio). The following applies: CHO-K1 phospho-H2AX Ser139 HTRF, 3 h; series mostly up to 154 µM. The procedure, abridged: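 Phospho-H2AX Ser139 measured by HTRF (ex 320 nm; em 665 and 620 nm) after 24 hr antibody incubation. Compounds, 15 concentrations, 0.76% DMSO, were applied to CHO-K1 cells for 3hr at 37C before lysis.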

Experiment [4] can be described thus: qHTS assay to identify small molecule agonists of the hypoxia (HIF-1) signaling pathway (AID 1224846; active = well fitted activation curve with a large enough effect in the signal ratio in the repeat runs, not every such curve was filed as active; the % refers to the signal ratio). The following applies: HRE-bla ME-180 cells, beta-lactamase ratio, 17 h; series mostly up to 76.8 µM. The procedure, abridged: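 A low-serum medium (0.5% dialyzed FBS) holding 2,000 HRE-bla ME-180 cells per well is preincubated for 5 hrs, dosed with compounds by pintool, and kept a further 17 hrs at 37C, 5% CO2 before CCF4-AM FRET detection of beta-lactamase.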

Experiment [5] is described as follows: qHTS assay to identify small molecule agonists of H2AX - cell viability counter screen (AID 1224847).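 Note: wild-type CHO-K1 cells; top concentration of the series differs between compounds; nearly all actives have a fitted effect of over 30% in size.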 The settings on record: CHO-K1 viability, CellTiter-Glo luminescence, 3 h; series mostly up to 154 µM. The method in brief: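 CHO-K1 cells plated overnight at 37C, then exposed 3 h at 37C to compounds at 15 concentrations (0.76% DMSO final). Viability by CellTiter-Glo luminescence after 30 min at room temperature.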

The nature of experiment [6]: qHTS RealTime-Glo MT Cell Viability Assay in HepG2 cells - 24 hour (AID 1224867; active = well fitted curve in the direction sought with a large enough effect in the repeat runs; an effect the other way counts as inactive or inconclusive; note: nearly all actives have a fitted effect of over 50% in size). The following applies: RealTime-Glo luminescence; series mostly up to 76.8 µM. The procedure, abridged:
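qHTS, HepG2, 600 cells/well, RealTime-Glo (NanoLuc + prosubstrate) added with cells; 5 h preincubation; DMSO compound addition; 37 C; luminescence at 0/8/16/24/32/40 h.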

Experiment [7] is described as follows: A CellTox Green Cytotoxicity Assay to monitor cytotoxicity in HEK293 cells - 0 hour (AID 1224869; active = well fitted curve in the direction sought with a large enough effect in the repeat runs; an effect the other way counts as inactive or inconclusive; note: nearly all actives have a fitted effect of over 50% in size; note: potency is the fitted concentration of half-maximal effect). The following applies: CellTox Green fluorescence; series mostly up to 76.8 µM. The procedure, abridged:
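Fluorescence intensity, read at 0, 8, 16, 24, 32 and 40 h of compound treatment, reflected dye binding to DNA of dead HEK293 cells; compounds (23 nL, DMSO) were added 5 h after plating cells with reagent.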

Experiment [8] can be described thus: qHTS RealTime-Glo MT Cell Viability Assay in HEK293 cells - 32 hour (AID 1224868; active = well fitted curve in the direction sought with a large enough effect in the repeat runs; an effect the other way counts as inactive or inconclusive; note: nearly all actives have a fitted effect of over 50% in size; note: potency is the fitted concentration of half-maximal effect; for activity change, negative = cytotoxic: top concentration of the series differs between compounds). The settings on record: RealTime-Glo luminescence; series mostly up to 76.8 µM. The method in brief: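 Assay medium contained NanoLuc luciferase plus cell-permeant prosubstrate, added with HEK293 cells at 600 cells/well. After 5 h at 37 C/5% CO2 compounds were added; plates stayed at 37 C for 40 h with serial luminescence reads.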
% is set by controls: 0 for no effect and ±100 for the full control effect.

Thyrotropin receptor (Homo sapiens), sequence (P16473 whole entry, looked up): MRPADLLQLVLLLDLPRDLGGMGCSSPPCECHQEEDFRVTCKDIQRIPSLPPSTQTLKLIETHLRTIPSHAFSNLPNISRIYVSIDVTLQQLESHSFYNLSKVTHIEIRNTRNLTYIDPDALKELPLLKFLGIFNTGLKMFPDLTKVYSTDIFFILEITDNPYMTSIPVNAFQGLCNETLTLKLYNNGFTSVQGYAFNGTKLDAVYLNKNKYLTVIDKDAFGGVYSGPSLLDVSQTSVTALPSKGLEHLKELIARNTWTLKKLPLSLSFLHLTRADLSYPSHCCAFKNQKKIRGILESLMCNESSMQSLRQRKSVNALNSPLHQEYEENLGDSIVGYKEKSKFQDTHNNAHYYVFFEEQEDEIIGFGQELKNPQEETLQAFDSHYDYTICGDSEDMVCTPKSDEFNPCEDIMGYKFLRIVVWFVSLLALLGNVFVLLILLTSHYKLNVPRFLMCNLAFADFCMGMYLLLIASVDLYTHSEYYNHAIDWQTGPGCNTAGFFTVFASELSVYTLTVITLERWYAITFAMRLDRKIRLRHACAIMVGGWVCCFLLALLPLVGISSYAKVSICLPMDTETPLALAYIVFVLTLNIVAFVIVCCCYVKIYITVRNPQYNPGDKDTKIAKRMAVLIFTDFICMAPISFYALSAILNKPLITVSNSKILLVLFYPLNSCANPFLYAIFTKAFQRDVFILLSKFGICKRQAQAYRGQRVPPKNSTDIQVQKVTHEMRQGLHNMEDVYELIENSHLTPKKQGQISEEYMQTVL

For `CCOC(=O)c1c(N)sc2c1CCN(Cc1ccccc1)C2`, the Potency entry in experiment [1], in experiment [2], in experiment [3], in experiment [5], in experiment [6] and in experiment [7] was “inactive” throughout. In addition, the result in experiment [4] was inactive.

Consider `CCCCC[C@H](O)/C=C/[C@H]1[C@H](O)CC(=O)[C@@H]1C/C=C\CCCC(=O)O`, for which the Potency in experiment [1] was 0.0266 µM (active). Moreover, the Potency result in experiment [2], in experiment [3], in experiment [5], in experiment [6], in experiment [8] and in experiment [7] was “inactive” throughout. Also, in experiment [4], the result was inactive.

Consider `CCOC(=O)N1CCC(Nc2ccc(Cl)cc2N)CC1`, for which the Potency entry in experiment [1], in experiment [2], in experiment [3], in experiment [5] and in experiment [7] was “inactive” throughout. For the same compound, in experiment [4], the outcome was inactive.

As to `NC(=O)CCCCC(N)=O`, the Potency entry in experiment [1], in experiment [2], in experiment [3], in experiment [5] and in experiment [8] was “inactive” each time. Besides, in experiment [4], the result was inactive.

As for `CCCCCCCCCCCCCCCCCC(=O)OCC(CC)CCCC` (stereo not drawn), the Potency entry in experiment [1], in experiment [2], in experiment [3], in experiment [5], in experiment [6] and in experiment [8] was “inactive” in each case. Besides, the Potency entry in experiment [7] was “inactive”. The outcome in experiment [4] was inactive.

For `Nc1ccc(S(=O)(=O)NCc2ccccc2)cc1`, the Potency entry in experiment [1], in experiment [2], in experiment [3], in experiment [5], in experiment [6] and in experiment [8] was “inactive” each time. Besides, the Potency entry in experiment [7] was “inactive”. For the same compound, the outcome in experiment [4] was inactive.

As to `O=C(Nc1ccc(C(=O)O)c(O)c1)c1ccccc1`, the Potency result in experiment [1], in experiment [2], in experiment [3], in experiment [5], in experiment [6] and in experiment [8] was “inactive” in each case. Besides, the Potency result in experiment [7] is “inactive”. Moreover, the result in experiment [4] was inactive.

In the case of `FC(F)(F)C(F)(F)C(F)(F)C(F)(F)CCI`, the Potency entry in experiment [1], in experiment [2], in experiment [3], in experiment [5], in experiment [8] and in experiment [7] was “inactive” in each case. For the same compound, the outcome in experiment [4] was inactive.

Turning to `c1ccc2sc(SSc3nc4ccccc4s3)nc2c1`, the activation in experiment [1] is -4.06% [at 19 µM] (inactive); in experiment [4], 0.936% [at 15.8 µM] (inactive). In addition, the activity change, negative = cytotoxicity was -3.54% [at 15.8 µM] (inactive) in experiment [2], 3.41% [at 31.6 µM] (inactive) in experiment [5] and 4.65% [at 15.8 µM] (inactive) in experiment [6]. For the same compound, in experiment [3], the activation (H2AX phosphorylation) was 0.89% [at 31.6 µM] (inactive). The activity change, negative = cytotoxic in experiment [8] was 12.7% [at 15.8 µM] (inactive). Further, the cytotoxicity in experiment [7] is 4.7% [at 15.8 µM] (inactive).

`O=S(=O)(O)CO`: the Potency result in experiment [1], in experiment [2], in experiment [3], in experiment [5], in experiment [8] and in experiment [7] was “inactive” each time. Also, the outcome in experiment [4] was inactive.

As to `O=C(O)CNC(=O)c1ccccc1I`, the Potency entry in experiment [1], in experiment [2], in experiment [3], in experiment [5], in experiment [8] and in experiment [7] was “inactive” in each case. Besides, the outcome in experiment [4] was inactive.

Take `CC1=CC[C@@]23C[C@@H]1C(C)(C)[C@@H]2CC[C@H]3C`: the Potency result in experiment [1], in experiment [2], in experiment [3], in experiment [5], in experiment [6] and in experiment [7] was “inactive” in each case. Further, in experiment [4], the result was inactive.

On to `O=C(O)CO`, for which the Potency entry in experiment [1], in experiment [2], in experiment [3], in experiment [5], in experiment [6] and in experiment [8] was “inactive” each time. Further, in experiment [7], the Potency result was “inactive”. Besides, the outcome in experiment [4] was inactive.

With `CC(C)C1CCC(C(=O)N[C@H](Cc2ccccc2)C(=O)O)CC1` (stereo partly drawn), the Potency result in experiment [1], in experiment [2], in experiment [3], in experiment [5], in experiment [6] and in experiment [8] was “inactive” in each case. Besides, the Potency result in experiment [7] was “inactive”. Besides, in experiment [4], the result was inactive.

On to `CC(=O)NCCO`, for which the Potency result in experiment [1], in experiment [2], in experiment [3], in experiment [5], in experiment [6] and in experiment [7] was “inactive” throughout. In experiment [4], the result was inactive.

Turning to `O=S(=O)(Cl)c1c(Cl)cccc1Cl`, the Potency entry in experiment [1], in experiment [2], in experiment [3], in experiment [5], in experiment [6] and in experiment [8] was “inactive” throughout. Besides, the Potency result in experiment [7] is “inactive”. For the same compound, the outcome in experiment [4] was inactive.

`CC(C)N(C)C`: the Potency result in experiment [1], in experiment [2], in experiment [3], in experiment [5], in experiment [6] and in experiment [7] was “inactive” in each case. In experiment [4], the result was inactive.

As to `O=C(NC(Cc1cc(=O)[nH]c2ccccc12)C(=O)O)c1ccc(Cl)cc1` (stereo not drawn), the Potency entry in experiment [1], in experiment [2], in experiment [3], in experiment [5], in experiment [6] and in experiment [8] was “inactive” in each case. Further, the Potency entry in experiment [7] was “inactive”. Further, the outcome in experiment [4] was inactive.

As for `O=CNNC=O`, the Potency result in experiment [1], in experiment [2], in experiment [3], in experiment [5], in experiment [6] and in experiment [7] was “inactive” each time. Besides, in experiment [4], the result was inactive.

As for `Cc1ccccc1S(N)(=O)=O`, the Potency entry in experiment [1], in experiment [2], in experiment [3], in experiment [5], in experiment [6] and in experiment [8] was “inactive” throughout. Further, in experiment [7], the Potency entry is “inactive”. In addition, the outcome in experiment [4] was inactive.

Turning to `O=P(O)(O)Oc1ccccc1`, the Potency entry in experiment [1], in experiment [2], in experiment [3], in experiment [5], in experiment [6] and in experiment [8] was “inactive” in each case. In addition, the Potency result in experiment [7] is “inactive”. Besides, the result in experiment [4] was inactive.

In the case of `C[C@@H]1C[C@H]2[C@@H]3CCC4=CC(=O)C=C[C@]4(C)[C@@]3(F)[C@@H](O)C[C@]2(C)[C@@]1(O)C(=O)COP(=O)(O)O`, the Potency entry in experiment [1], in experiment [2], in experiment [3], in experiment [5], in experiment [6] and in experiment [7] was “inactive” throughout. For the same compound, in experiment [4], the outcome was inactive.

For the compound `C=CC(=O)O`, the Potency entry in experiment [1], in experiment [2], in experiment [3], in experiment [5], in experiment [6] and in experiment [8] was “inactive” each time. Further, the Potency result in experiment [7] was “inactive”. For the same compound, the outcome in experiment [4] was inactive.

Take `CCCCCCCC/C=C\CCCCCCCC(=O)OCCO`: the Potency entry in experiment [1], in experiment [2], in experiment [3], in experiment [5] and in experiment [7] was “inactive” in each case. In experiment [4], the outcome was inactive.

Regarding `COc1ccc2nc(S(=O)Cc3ncc(C)c(OC)c3C)[nH]c2c1` (stereo not drawn), the Potency entry in experiment [1], in experiment [2], in experiment [3], in experiment [5], in experiment [6] and in experiment [7] was “inactive” each time. Moreover, the result in experiment [4] was inactive. Further, the Potency in experiment [8] is 21.6 µM (active) and inactive.

Consider `O=C(c1ccccc1)C1CCC1`, for which the Potency result in experiment [1], in experiment [2], in experiment [3], in experiment [5], in experiment [6] and in experiment [8] was “inactive” in each case. Further, the result in experiment [4] was inactive. Also, the Potency in experiment [7] was 38.9 µM (active).
